From PubChem BioAssay (NCATS)
Records with an inconclusive call do not appear. A call without a number means that no potency is given here. Activity calls are given as the source filed them. Calls follow the shape of the dose curve; as a rule, active = well fitted inhibition curve with a large enough effect; inconclusive = small, poorly fitted or top-dose-only effect; inactive = no such curve, though single readings can be large or run the other way.

Assay: qHTS for Inhibitors of the Aldehyde Dehydrogenase Family (ALDH1A2, ALDH1A3, ALDH2, ALDH3A1) (AID 2061307); also: nearly all actives have a fitted effect of over 50% in size; as to potency: test system not described further here
Conditions: ALDH inhibition qHTS; series mostly up to 50.3 µM
Potency is read from the fitted curve at half-maximal effect.

**Q.** With O=S(=O)(c1ccccc1)N1CCC(N(CCc2ccccc2)Cc2ccccc2)CC1 as the compound, how does the Potency read?
**A.** 0.708 µM (active)

**Q.** For Cn1nc(-c2ccccc2)cc1C(=O)N[C@H](Cc1ccc2ccccc2c1)C(=O)O, which Potency is on record?
**A.** inactive

**Q.** For Cc1c(Cl)cccc1-n1c(CCC(=O)O)ccc1-c1cccs1, which Potency is on record?
**A.** 6.34 µM (active)

**Q.** With CCOC(=O)c1c(C)n(-c2ccc(OC)cc2)c2ccc(O)cc12 as the compound, how does the Potency read?
**A.** inactive

**Q.** With O=C1c2ccccc2-c2nnc(-c3ccncc3)cc21 as the compound, how does the Potency read?
**A.** inactive

**Q.** Which Potency does the source give for Nc1nc(NCc2ccccc2)c2ccccc2n1 here?
**A.** 10 µM (active)

**Q.** Which Potency does the source give for O=C(Nc1ccc(S(=O)(=O)N2CCOCC2)cc1)c1ccc(CN2Cc3ccccc3C2)cc1 here?
**A.** 0.316 µM (active)

**Q.** For COCCCn1c(SCC(=O)Nc2ccc(C(N)=O)cc2)nnc1-c1ccc(Cl)cc1, which Potency is on record?
**A.** 2.24 µM (active)

**Q.** With COc1ccc(OC)c(NC(=O)c2cc(C3CC3)nc3c2c(C)nn3-c2ccc(C)cc2)c1 as the compound, how does the Potency read?
**A.** inactive

**Q.** With O=Cc1ccc(N2Cc3ccccc3C2)cc1 as the compound, how does the Potency read?
**A.** inactive

**Q.** Which Potency does the source give for O=C(N/N=C/c1ccc(Br)o1)c1cccc(F)c1 here?
**A.** 6.31 µM (active)

**Q.** For Cc1ccc(-n2ncc3c(Nc4cccc(C(=O)O)c4)ncnc32)cc1, which Potency is on record?
**A.** inactive

**Q.** Which Potency does the source give for Oc1[nH]c2ccccc2c1N=NC(=S)Nc1cccnc1 here?
**A.** inactive

**Q.** For CCN1C(=O)c2ccccc2S(=O)c2ccc(C(=O)NCc3ccccc3Cl)cc21 (stereo unspecified), which Potency is on record?
**A.** 12.7 µM (active)

**Q.** For OC[C@H]1O[C@@H](OCc2ccccc2)[C@H](O)[C@@H](O)[C@H]1O, which Potency is on record?
**A.** inactive

**Q.** For Cc1ccc(-c2cc(-c3c(Cc4ccc(S(N)(=O)=O)c(F)c4)c(CC4CC4)nn3-c3nc(C(=O)O)cs3)ccc2F)s1, which Potency is on record?
**A.** 17.9 µM (active)
